Source: ChEMBL document CHEMBL4513216, “Probing the Open Global Health Chemical Diversity Library for Multistage-Active Starting Points for Next-Generation Antimalarials” (ACS Infect Dis, 2020)
Screen size: about 69,000 compounds; about 8,600 (12%) showed an effect of 50% or more. This is one part of a sample in which strong results are shown more often than they occur.

tested on: Plasmodium berghei; assay: Screen against P. berghei liver stage (PbLuc), transformed with Luciferase, at 10uM; format: functional, HepG2; details: tested at 10 uM

In order of falling INHIBITION:
1. Fc1cccc(CN2CCOC3(COCCN(CC4CC4)C3)C2)c1 (stereo not drawn)  81%
2. COc1ccc(F)c(CN2CCCC3(CCN(C4CCOCC4)C3)C2)c1 (stereo not drawn)  77.8%
3. CC1CN(C)CCN1C(=O)c1cnn(-c2cccc(Cl)c2)c1 (stereo not drawn)  74.4%
4. O=C(c1ccoc1)N1CCOC2(COCCN(CC3CC3)C2)C1 (stereo not drawn)  71.3%
5. CC1CN(C)CCN1C(=O)c1cnn(-c2ccc(Cl)cc2)c1 (stereo not drawn)  66.1%
6. CC1CN(C)CCN1C(=O)c1ccc(-n2cnnc2)cc1 (stereo not drawn)  66.1%
7. c1cc(CN2CCOCC3(CCNCC3)C2)ccn1  63.7%
8. O=C(CN1CCS(=O)(=O)CC1)NC1CCCOc2ccccc21 (stereo not drawn)  63.6%
9. c1csc(CN2CCOCC3(CCN(C4CCOCC4)C3)C2)n1 (stereo not drawn)  63.1%
10. N#Cc1cn[nH]c1NCc1cc(Cl)cc(Cl)c1O  62.2%
11. CN(C)CC(=O)N1CCC2(CC1)COCCN(Cc1ccncc1)C2  61.4%
12. O=C(Nc1cccc(C(F)(F)F)c1)N1CCN(CCn2ccnc2)CC1  60.2%
13. CCN(CC1CN(Cc2cccc(C#N)c2)CCO1)c1cccnn1 (stereo not drawn)  58.5%
14. Fc1cccc(CN2CCOCC3(CCN(C4CCOCC4)C3)C2)c1 (stereo not drawn)  58.1%
15. CCc1nc(CN2CCOC(CN(CC)c3cccnn3)C2)cs1 (stereo not drawn)  57%
16. O=C1[C@H]2CN(Cc3ccccn3)C[C@H]2CN1c1ccsc1  56.7%
17. COc1ccccc1CC(C)(C)C(=O)NCC(=O)Nc1cccnc1  56.6%
18. CCN(CC1CN(Cc2ccn(C(C)C)n2)CCO1)c1cccnn1 (stereo not drawn)  54.3%
19. c1cc(CN2CCOCC3(CCN(C4CCOCC4)C3)C2)ccn1 (stereo not drawn)  52.2%
20. COc1cc(OC)cc(C2(O)CCN(Cc3ncc(C)o3)CC2)c1  50.9%
21. c1ccc(CN2CCOCC3(CCN(C4CCOCC4)C3)C2)cc1 (stereo not drawn)  50%
22. COc1ccc(CN2C[C@H]3CN(c4ccsc4)C(=O)[C@H]3C2)cc1  50%
23. CCN(CC1CN(Cc2cccnc2)CCO1)c1cccnn1 (stereo not drawn)  48.3%
24. COc1ccc(F)c(CN2CCCC3(CCN(S(C)(=O)=O)C3)C2)c1 (stereo not drawn)  47%
25. COCCN1CCOCC2(CCCN(Cc3cccc(F)c3)C2)C1 (stereo not drawn)  46.9%
26. O=C(c1ccoc1)N1CCOC2(COCCN(c3ncccn3)C2)C1 (stereo not drawn)  46.6%
27. CC(C)(C)C(=O)NCC(=O)Nc1cccnc1  45.5%
28. O=C(Cc1ccsc1)N1CCc2ncc(Cn3cccn3)n2CC1  42.7%
29. C1CC(CN2CCOCC3(CCN(C4CCOCC4)C3)C2)CCO1 (stereo not drawn)  40.9%
30. COCCn1cnc2ccc(NC(=O)C(C)C)cc2c1=O  39.2%
31. c1cc(CN2CCOCC3(CCN(CC4CCOCC4)CC3)C2)ccn1  39.2%
32. CC(C(=O)Nc1cccc(C(F)(F)F)c1)N(C)CCN1CCOCC1 (stereo not drawn)  35.2%
33. Cn1cc(N2C[C@@H]3CN(Cc4ccccn4)C[C@@H]3C2=O)cn1  34.9%
34. c1cc(CN2CCOCC3(C2)CN(Cc2nccs2)CCO3)ccn1 (stereo not drawn)  34.4%
35. COc1c(CNC(C)c2sc(C)nc2C)c(C(C)C)nn1C (stereo not drawn)  33.7%
36. O=C1[C@H]2CN(Cc3nccs3)C[C@H]2CN1c1ccsc1  32.4%
37. CC1CN(C)CCN1C(=O)c1cnc2c(cnn2C2CCCC2)c1 (stereo not drawn)  31.2%
38. Cn1ccc2cc(CC3COCCN(C(=O)c4cccnc4)C3)ccc21 (stereo not drawn)  29.61%
39. CCn1nc(C)c2nnn(CC(=O)Nc3ccc(C)cc3)c(=O)c21  29.2%
40. N#Cc1cn[nH]c1NCc1cc(Br)ccc1O  27.5%
41. CC(C)(C)C(=O)NCCCC(=O)NC(C)(C)c1ccc2c(c1)OCO2  27.4%
42. O=C(c1ccsc1)N1CCC2(CC1)COCCN(Cc1ccncc1)C2  25.2%
43. O=C1[C@H]2CN(Cc3ccc(F)cc3)C[C@H]2CN1c1ccsc1  22.9%
44. COc1cc(OC)cc(C2(O)CCN(Cc3nc(C)c(C)o3)CC2)c1  22.2%
45. O=C(Cc1cccs1)N1CCC2(CC1)COCCN2CC1CC1  21.7%
46. CCOC(=O)CN1CCC2(CCCN(CCOc3ccccc3)C2)C1 (stereo not drawn)  21.1%
47. CC[C@@]1(O)CCN(C(=O)c2ccc(-n3cnnc3)cc2)C[C@H]1O  20.6%
48. CNC(=O)c1ccccc1NCc1ncnn1C  20%
49. CCCc1nc(CN(CC)C(=O)c2ccc(S(C)(=O)=O)cc2)no1  19.8%
50. N#Cc1cn[nH]c1NCc1cc(I)cc(I)c1O  19.7%
51. Cc1nccn1-c1ccc(=O)n(CCNC(=O)c2cccs2)n1  18.7%
52. CC1CN(C)CCN1C(=O)c1cccn1Cc1cccnc1 (stereo not drawn)  17.9%
53. c1cncc(CN2CCC3(COCCN(C4CCOCC4)C3)C2)c1 (stereo not drawn)  17.5%
54. Cc1cnn(CC2CN(Cc3cccc(C(N)=O)c3)CCO2)c1 (stereo not drawn)  16.9%
55. CC(O)CN1CCN(C(=O)c2cnn(-c3ccc(Cl)cc3)c2)CC1 (stereo not drawn)  16.6%
56. Cc1nc(C(C)C)sc1C(C)N(C)C(=O)c1ccc(=O)n(C)c1 (stereo not drawn)  16.1%
57. O=C1[C@H]2CN(Cc3ccncc3)C[C@H]2CN1c1ccsc1  15.9%
58. Cc1cnn(CC(C)Nc2nc(C)cc(N(C)C)n2)c1 (stereo not drawn)  15.6%
59. Cc1ccc(NC(=O)N2CCCC(N(C)C)C2)c(Br)c1 (stereo not drawn)  15.1%
60. CN(C)Cc1nc2c(o1)CN(C(=O)NCc1cccc(F)c1)C2  13.7%
61. Cc1ccccc1N1CCN(C(=O)c2cnn(C(C)C)c2)C(C)C1 (stereo not drawn)  12.1%
62. NS(=O)(=O)CCCNC(=O)C1(c2cccc(Cl)c2)CC1  11.8%
63. Cn1cc(CN2CCOCC3(CCN(C4CCOCC4)C3)C2)cn1 (stereo not drawn)  11.6%
64. c1csc(CN2CCOCC3(CCN(C4CCOCC4)C3)C2)c1 (stereo not drawn)  11.6%
65. COc1ccc(CN2CCOCC3(CCN(C4CCOCC4)C3)C2)cc1 (stereo not drawn)  11.6%
66. CCc1cnc(CN2CCC(O)(c3cc(OC)cc(OC)c3)CC2)o1  11.3%
67. CCn1nc(C)c(NC(=O)CN2CC[C@H](CO)[C@@H](O)C2)c1C  10.6%
68. Cc1nn(C)c(N2CCOCC2)c1CNC1CCC(O)CC1 (stereo not drawn)  9.14%
69. O=C(c1ccco1)N1CCOCC2(CCN(C3CCOCC3)C2)C1 (stereo not drawn)  8.69%
70. O=C(Nc1ccc2c(c1)OCO2)N1CCN(CCn2ccnc2)CC1  6.99%
71. COCCn1nc(C(=O)N(C)Cc2cccnc2)ccc1=O  6.72%
72. CNC(=O)c1cn[nH]c1C1CCN(Cc2cccc(C)c2OC)C1 (stereo not drawn)  6.32%
73. CN(C)c1nc2c(c(NCc3nnc4n3CCCCC4)n1)CCNC2  5.78%
74. O=C(C1CCCO1)N1CCC2(CC1)COCCN(Cc1ccncc1)C2 (stereo not drawn)  5.44%
75. O=C(C1CCOC1)N1CCC2(CC1)COCCN(Cc1ccncc1)C2 (stereo not drawn)  1.94%
76. COCCN1CC[C@H]2OCC[C@@H](C(=O)N3CCCO3)[C@H]2C1  1.9%
77. CNc1cc(N2CCCC2CNCc2cscn2)ncn1 (stereo not drawn)  -2.35%
78. Cc1ccc(C2CSCCN2C(=O)c2ccncc2)cc1 (stereo not drawn)  -2.39%
79. Cc1c[nH]c(C2COCCN2C(=O)CCc2c(C)n[nH]c2C)n1 (stereo not drawn)  -3.65%
80. CCc1nc(CN2CCOC(CN(C)c3cccnn3)C2)cs1 (stereo not drawn)  -4.16%
81. Cc1cc(C)c(CNC(=O)N2CCN(c3nccs3)CC2)c(=O)[nH]1  -5.6%
82. COCc1nc(CN2CCOC(CN(C)c3cccnn3)C2)cs1 (stereo not drawn)  -8.11%
83. Cc1cc(-n2c(C)cn(CN(C)CC3CC3)c2=O)no1  -8.9%
84. CNC(=O)CCc1cc(C2CCCCN2C)nc(C)n1 (stereo not drawn)  -11.3%
85. c1ccn(Cc2nnc3n2CCCN(Cc2ccoc2)C3)c1  -13.1%
86. CCS(=O)(=O)N1CCC2(CCCN(Cc3cc(OC)ccc3F)C2)C1 (stereo not drawn)  -14%
87. CCN(CC1CN(CCc2ccccn2)CCO1)c1cccnn1 (stereo not drawn)  -14.2%
88. Cc1cnn(-c2ccc(C(=O)N3CCN(C)CC3C)cc2)c1 (stereo not drawn)  -15.3%
89. CCCc1nc(CNC2(c3nccs3)CCCC2)cs1  -15.4%
90. CC(C)(CO)N1CCN(S(=O)(=O)CCCF)CC1  -15.565%
91. O=C(CN1CCS(=O)(=O)CC1)NC1CCCc2ccccc21 (stereo not drawn)  -17.2%
92. COC(=O)NCCCn1ccnc1-c1ccccc1  -17.4%
93. Cc1cc(NC(=O)CN2CCc3c(nc(C(C)C)n3C)C2)on1  -21.2%
94. COc1ccccc1CCNC(=O)NCC(=O)Nc1cccnc1  -21.8%
95. O=C(CN1CCS(=O)(=O)CC1)NC1CCOc2ccccc21 (stereo not drawn)  -22.4%
96. c1csc(CN2CCC3(COCCN(CC4CC4)C3)C2)n1 (stereo not drawn)  -23.3%
97. Cn1ccc(C(=O)N2CCOC3(COCCN(CC4CC4)C3)C2)n1 (stereo not drawn)  -25.1%
98. CN1CC2(CCN(C(=O)Cc3ccccn3)CC2)OCC1=O  -28.2%
99. Cc1cc(C(=O)N[C@H](C)c2onc(-c3cccnc3)c2C(=O)O)c(C)o1  -30.7%
100. CC(C)n1ccc(CN2CCOC(CNc3cccnn3)C2)n1 (stereo not drawn)  -31.5%
101. CCN(CC1CN(Cc2ccccn2)CCO1)c1cccnn1 (stereo not drawn)  -32.2%
102. CCn1ccc(NC(=O)CN2C(=O)CC(C)(C)c3ccccc32)n1  -34.9%
103. CCN(Cc1ccc2c(c1)OCO2)C(=O)c1cccnc1O  -35.5%
104. Cc1cccc(CN2CCOCC3(CCN(C4CCOCC4)C3)C2)c1 (stereo not drawn)  -35.9%
105. O=S(=O)(CCCNCCn1cccn1)c1ccccc1  -42.8%
106. Cc1cnn(CC2CCCCN2C(=O)c2n[nH]c3ccccc23)c1 (stereo not drawn)  -43.5%
107. c1cncc(-c2noc(CN3CCCC(Cn4cncn4)C3)n2)c1 (stereo not drawn)  -52.5%
108. O=C(Cc1ccc(Cl)s1)Nc1ccc2c(c1)C(=O)NC2=O  -97.9%
